Laboratory results from PubChem BioAssay AID1671193 (National Center for Advancing Translational Sciences (NCATS), 2021).
The whole screen tested about 150,000 compounds, of which about 180 (0.12%) were called active. Not shown: some 6% with an inconclusive outcome. Calls follow the shape of the dose curve; as a rule, active = well fitted cell-killing curve with a large enough effect; inconclusive = small, poorly fitted or top-dose-only effect, or effect the other way; inactive = flat fitted curve, though single readings scatter. The entries come from a sample that favours actives as a whole. A call without a number means that no potency is given here.

Test: GF-AFC viability counterscreen for inhibitors of alpha-synuclein gene (SNCA) expression; also: nearly all actives have a fitted effect of over 30% in size
Details: HEK-293-SNCA-luc viability, GF-AFC fluorescence, 24 h; series mostly up to 57.1 µM
In short: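 Cytotoxicity counterscreen: after 24 h compound treatment of genome-edited SNCA-luciferase HEK-293 cells, live-cell protease substrate GF-AFC read by fluorescence after 30 min; activity scaled between DMSO (0%) and medium-only (-100%), curves Hill-fitted.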

Structure (SMILES) | Potency | activity change, negative = cytotoxicity
O=C(c1ccco1)N1CCC(O)(c2ccccc2)[C@H](N2CCCC2)C1 (some centres not stated) | inactive | –
COCCN1C(=O)c2cccn2CC1CNC(=O)CCc1nc(-c2ccccc2)no1 (configuration not stated) | inactive | –
O=C(Nc1cc(-c2cccnc2)nn1-c1ccccc1)c1ccccc1F | inactive | –
O=C(COc1ccc(F)cc1)NC1CCN(c2cc(-c3ccccc3)[nH]n2)CC1 | inactive | –
CC1=C[C@@H](CN2CCC(O)CC2)[C@H](C(C)C)C[C@H]1Cc1nnc(-c2ccccc2F)o1 | – | -25.2% [at 87.6 µM] (inactive)
COC(=O)[C@@H]1Cc2c([nH]c3ccccc23)[C@H]2C[C@@H](NCCN3CCOCC3)C[C@@H](c3ccccc3)N21 | inactive | –
COc1cccc(-c2cccc(CN3CCCC3C(=O)NCC(C)C)c2)c1 (configuration not stated) | inactive | –
O=C(NCc1ccc(F)cc1)C1CCCN(c2ccnc3ccnn23)C1 (configuration not stated) | inactive | –
CCCCS(=O)(=O)N1CCCC(Cn2c(C3CC3)nc3cccnc32)C1 (configuration not stated) | inactive | –
CCCN(Cc1nccn1C)C(=O)c1ccccc1C1CCNC1 (configuration not stated) | inactive | –
O=C(NCc1ccnc2[nH]ccc12)c1ccccn1 | inactive | –
FC(F)(F)c1ccc(CN2CCCC3(CC(c4ccccc4)=NO3)C2)cc1 (configuration not stated) | inactive | –
Cc1ccc(CN2CCCN(Cc3ccncc3)C(c3ccccc3)CC(=O)NCC2)s1 (configuration not stated) | inactive | –
COCC1CN(C2CCC2)CC12CCN(C(=O)c1ccc(C)s1)CC2 (configuration not stated) | inactive | –
CN(Cc1cccnc1)C1CN(C(=O)Nc2ccccc2F)C1 | inactive | –
Oc1ccccc1CN1CCC(O)(c2csc(CN3CCN(c4ccccn4)CC3)n2)CC1 | inactive | –
COc1ccc(-n2c(=O)c(C(=O)Nc3ccccc3Cl)nc3cccnc32)cc1 | inactive | –
COc1ccccc1CN1Cc2cc(NC(=O)C3CCCC3)ccc2OC(C)C1=O (configuration not stated) | inactive | –
Cc1ccc(C(=O)N2CCC(C(=O)N3CCC(c4nc5ncccc5[nH]4)CC3)C2)cc1 (configuration not stated) | inactive | –
O=C(CCC1CCN(S(=O)(=O)c2ccccc2)CC1)NCCc1ccccc1 | inactive | –
Cc1ccc(NC(=O)CN2CC3CC(C2)[C@H]2CCCC(=O)N2C3)cc1 (some centres not stated) | inactive | –
CC(=O)c1c(C)nn(C(C)CC(=O)N2C[C@H]3CC=CC[C@H]3C2)c1C (some centres not stated) | inactive | –
